Compounds without any hit were thinned out: in the full panel of roughly 83,000, 20% have a hit.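 Interpretation: 100, growth as untreated; towards 0, rising growth inhibition; 0, no net growth; 0 to -100, cell death. Compounds scoring below 10 were considered active.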 Calls of active or inactive are those of the source.

The values that follow come from PubChem BioAssay (NCI).

This test relates to SW-620 colon. Briefly: NCI-60 one-dose screen, 48 h (100 = growth as untreated, 0 = no growth, -100 = all killed). The conditions noted are these: 10 µM unless noted. The procedure:
Growth inhibition of the SW-620 human tumor cell line is measured as a screen for anti-cancer activity. Cells are grown in 96 well plates and exposed to the test compound for 48 hours. Compounds are tested at a single concentration, which is 10^-5 M for most compounds. The reported endpoint is percent growth (GI% or GIPRCNT), where numbers from 0 - 100% represent growth inhibition, and numbers from -100% - 0 represent cell death. For example, a value of 40 represents 60% growth inhibition. A value of 0 means no net growth occurred over the course of the experiment. A value of -40 indicates 40% of cells at the beginning of the experiment died by the end of the experiment. A value of -100 means all cells are dead at the end of the experiment.
NCI-60 Human Tumor Cell Lines Screen was performed using the standard one-dose NCI protocol, which is described in more detail at https://dtp.cancer.gov/discovery_development/nci-60/default.htm.
Compounds with GIPRCNT values below 10 were considered active. Activity score was based on GIPRCNT using the following formula: […]
Score is 0 for GIPRCNT values of 100 or above, 50 for GIPRCNT values of 0, and 100 for GIPRCNT values of -100.
Turning to `C[n+]1cc2c3c(ccc2c2ccc4cc5c(cc4c21)OCO5)OCO3`, the growth is -67.3% (active).
Regarding `COc1ccc(-c2cc(-c3cc(OC)ccc3OC)nc(SCC(=O)c3ccccc3)c2C#N)cc1`, the growth is 98.6% (inactive).
As for `Fc1ccc(CNc2c3ccccc3nc3ccccc23)cc1F`, the growth is 23.7% (inactive).
In the case of `COC(=O)[C@]12CC[C@@H](C)[C@H](C)[C@@H]1C1=CC[C@@H]3[C@@]4(C)C(C=O)=C[C@@](C)(CO)[C@@H]4[C@H](O)C[C@@]3(C)[C@]1(C)CC2` it was -1.77% (active); in that of `C=CCn1c(C)nc2cc(Nc3nc(Cl)nc4ccccc34)ccc21`, 102% (inactive); in that of `COc1cc(N2C(=O)c3nccnc3C2=O)cc(OC)c1OC`, 104% (inactive).
Next, `CCCCCS(=O)(=O)Nc1ccc(C(=O)O)cc1`: 106% (inactive).
Next, `Cc1ccc(-n2nc3c(c(C#N)c2=O)CC(c2ccccc2Cl)C([N+](=O)[O-])=C3O)cc1` (stereo not given): 109% (inactive); `Cc1cc(C(=O)c2ccccc2)c(C)c2c1[nH]c1ccc(Cl)cc12`: 26.3% (inactive).
As to `Cn1cc2c(c1)-c1nc(Nc3ccccc3)ncc1CC2`, the growth is 52.1% (inactive).
In the case of `COc1ccc(S(=O)(=O)NCCNc2nccc(-c3c(-c4cccc(F)c4)nc4sccn34)n2)cc1` it was 52.6% (inactive); in that of `Cc1ccc(N2CCN(C(=S)c3cccs3)CC2)cc1`, 108% (inactive).
In the case of `CCSC1=NC2C(N(CC)C(=O)N2CC)N1/N=C/C=C/c1ccccc1[N+](=O)[O-]` (stereo not given) it was 16.7% (inactive); in that of `NC(N)=Nc1nc2ccccc2n2c1nc1ccccc12`, 24.9% (inactive).
In the case of `CC(=O)[C@@H]1CC[C@]2(COS(=O)(=O)c3ccc(C)cc3)CC[C@]3(C)[C@H](CC[C@@H]4[C@@]5(C)CCCNC(C)(C)[C@@H]5CC[C@]43C)[C@@H]12` it was 9.71% (active); in that of `O=C(CSc1nnc(-c2ccc(NC(=O)c3cccnc3)cc2)o1)N[C@@H](Cc1ccc(O)cc1)C(=O)O`, 111% (inactive).
For `CCCCC1CCCCN1C(=O)OCC` (stereo not given), the growth is 106% (inactive).
In the case of `NCCCNc1nc2ccccc2c2c(=O)c3cccc(Cl)c3sc12` it was -79.4% (active); in that of `Cc1ccc2nc(C)c(-c3nnc(SCc4ccc(C#N)cc4)o3)n2c1`, 105% (inactive); in that of `COc1ccc(C(=O)/C=C/c2c(C(F)(F)F)nc3sccn23)cc1OC`, 10.4% (inactive).
In the case of `Cc1ccc(NS(=O)(=O)c2ccc3c(c2)C(=O)CC(c2ccc(C(=O)C(C)C)cc2)N3)cc1C` (stereo not given) it was 70.5% (inactive).
In the case of `O=c1c2c3c(sc2nc(N/N=C/c2ccc(Br)cc2)n1Cc1ccccc1)CCCC3` it was 83.8% (inactive); in that of `O=C1Nc2ccccc2/C1=C/c1cn(C(=O)c2ccc(Cl)cc2)c2ccccc12`, 102% (inactive); in that of `CCCCNC(=O)Oc1ccc2c(=O)c3sc4c(=O)c5ccccc5c(=O)c4c3c(=O)c2c1`, -75.6% (active).
For `COC(=O)c1ccc(C2Nc3ccc(S(=O)(=O)Nc4ccc(C)c(C)c4)cc3C3OCCC23)cc1` (stereo not given), the growth is 78.5% (inactive).
In the case of `NC(=N\N=C/c1cccc([N+](=O)[O-])c1)/C(N)=N\N=C/c1cccc([N+](=O)[O-])c1` it was 38.9% (inactive); in that of `CN1CCN(CC(=O)Nc2nc(-c3cccc(NS(=O)(=O)c4cccc5c(N(C)C)cccc45)c3)cs2)CC1`, 62.6% (inactive); in that of `Cc1c(C)c2c(c(C)c1OCC(=O)O)CC[C@@](C)(CCC[C@@H](C)CCC[C@@H](C)CCCC(C)C)O2`, -41.8% [50 µM] (active).
Next, `O=C(Nc1ccccc1Cl)Oc1ccc(-c2ccccc2)cc1`: 112% (inactive); `COc1ccc(C2c3ccc4ccccc4c3Oc3nc(C)[nH]c(=O)c32)cc1` (stereo not given): 97.4% (inactive).
In the case of `Cc1ccc2c(c1)Sc1c(ccc3ccccc13)N2` it was 73.7% (inactive); in that of `Fc1c[c-]c(-c2ccccn2)c(F)c1.[CH3-].[Pt+2].c1ccc(P(C[PH+](c2ccccc2)c2ccccc2)c2ccccc2)cc1`, -63.5% (active).
For the molecule `COc1cc2ncn3c(=O)c4c5c(sc4nc3c2cc1OC)CCCC5`, the growth is 90.1% (inactive).
Next, `O=C(/C=C/c1c(Cl)nc2sccn12)c1nccs1`: 77.8% (inactive).
In the case of `COc1ccc(C2=Nc3c(N)ncnc3NC(c3ccc4c(c3)OCO4)C2)cc1` (stereo not given) it was 85.5% (inactive); in that of `O=C(Nc1ccccc1-c1nc2ccccc2c(=O)[nH]1)c1cc2ccccc2[nH]1`, 94.2% (inactive); in that of `COc1cc(C(=O)/C=C/c2c(C(F)(F)F)nc3sccn23)cc(OC)c1OC`, -21.2% (active).
Next, `COc1cccc(/C=C/C(=O)c2c(C)nc3ccccc3c2/C=C/c2ccc(C)cc2)c1OC`: 31% (inactive); `CCN(CC)c1nc(SCC(=O)Nc2nc3ccc(C)cc3s2)nc(-c2ccccc2)c1C#N`: 97.9% (inactive).
With `COc1cc(/C=C/C(=O)c2c(C)nc3ccccc3c2C)ccc1OCCCN1CCN(C(=O)c2ccco2)CC1`, the growth is 68.3% (inactive).
